Laboratory results from the supplement of paper PMC12819154, “High-throughput peptide-centric local stability assay extends protein–ligand identification to membrane proteins, tissues and bacteria” (Nature Structural & Molecular Biology, 2025).

Compound: CN[C@@H]1C[C@H]2O[C@@](C)([C@@H]1OC)n1c3ccccc3c3c4c(c5c6ccccc6n2c5c31)C(=O)NC4 [staurosporine]
Experiment: log2 fold change of tryptic peptide abundance, ligand vs vehicle (limited proteolysis) (log2 ratio); higher = more trypsin-susceptible (destabilized)
Details: ligand concentration: 20 uM; sample: K562 cleared lysate; digestion: 4 min, 22 C (HT-PELSA RT4min, Orbitrap Astral)

Chain of UniProt P62995 (P62995 whole entry): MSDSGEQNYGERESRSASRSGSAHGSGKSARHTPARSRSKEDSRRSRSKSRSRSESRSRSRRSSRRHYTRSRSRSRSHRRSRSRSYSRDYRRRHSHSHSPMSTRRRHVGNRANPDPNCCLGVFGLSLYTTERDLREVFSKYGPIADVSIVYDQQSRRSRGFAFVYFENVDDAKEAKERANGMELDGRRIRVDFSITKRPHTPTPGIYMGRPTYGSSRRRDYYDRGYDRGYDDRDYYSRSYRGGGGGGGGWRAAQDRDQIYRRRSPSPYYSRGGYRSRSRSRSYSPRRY
Chain of UniProt O75582 (O75582 whole entry, looked up): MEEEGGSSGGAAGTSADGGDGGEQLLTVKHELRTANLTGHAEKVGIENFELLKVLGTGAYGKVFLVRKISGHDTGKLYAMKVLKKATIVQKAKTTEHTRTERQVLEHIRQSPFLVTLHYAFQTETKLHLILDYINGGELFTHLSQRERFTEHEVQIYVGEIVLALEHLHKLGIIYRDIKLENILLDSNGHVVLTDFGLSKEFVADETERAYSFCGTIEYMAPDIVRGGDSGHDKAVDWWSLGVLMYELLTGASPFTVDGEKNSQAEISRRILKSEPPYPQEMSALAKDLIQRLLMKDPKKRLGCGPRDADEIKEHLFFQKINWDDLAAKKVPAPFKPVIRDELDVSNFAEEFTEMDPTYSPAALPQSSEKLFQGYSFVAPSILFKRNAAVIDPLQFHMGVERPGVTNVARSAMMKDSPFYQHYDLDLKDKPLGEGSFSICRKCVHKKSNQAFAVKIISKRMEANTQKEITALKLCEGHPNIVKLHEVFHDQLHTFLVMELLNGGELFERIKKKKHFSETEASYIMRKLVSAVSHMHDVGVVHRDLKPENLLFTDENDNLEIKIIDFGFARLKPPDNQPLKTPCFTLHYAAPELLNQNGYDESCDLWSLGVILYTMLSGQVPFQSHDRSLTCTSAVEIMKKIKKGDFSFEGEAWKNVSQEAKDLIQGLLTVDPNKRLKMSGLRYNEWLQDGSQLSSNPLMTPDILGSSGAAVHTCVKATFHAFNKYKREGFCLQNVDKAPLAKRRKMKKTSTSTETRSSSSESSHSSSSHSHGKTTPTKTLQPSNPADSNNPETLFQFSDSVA
Chain of UniProt P30041 (P30041 whole entry): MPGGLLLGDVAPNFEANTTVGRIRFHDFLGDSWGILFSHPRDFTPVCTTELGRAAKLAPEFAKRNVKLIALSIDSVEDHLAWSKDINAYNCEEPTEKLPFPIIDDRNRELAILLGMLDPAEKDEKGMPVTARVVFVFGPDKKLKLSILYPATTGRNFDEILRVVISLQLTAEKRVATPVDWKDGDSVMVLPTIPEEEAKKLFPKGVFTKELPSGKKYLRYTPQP
Chain of UniProt P69891 (P69891 whole entry): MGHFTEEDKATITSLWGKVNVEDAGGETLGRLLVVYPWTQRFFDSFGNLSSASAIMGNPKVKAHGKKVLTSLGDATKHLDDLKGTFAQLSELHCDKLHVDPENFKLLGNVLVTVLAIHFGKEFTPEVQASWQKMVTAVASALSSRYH
Chain of UniProt P27708 (P27708 whole entry): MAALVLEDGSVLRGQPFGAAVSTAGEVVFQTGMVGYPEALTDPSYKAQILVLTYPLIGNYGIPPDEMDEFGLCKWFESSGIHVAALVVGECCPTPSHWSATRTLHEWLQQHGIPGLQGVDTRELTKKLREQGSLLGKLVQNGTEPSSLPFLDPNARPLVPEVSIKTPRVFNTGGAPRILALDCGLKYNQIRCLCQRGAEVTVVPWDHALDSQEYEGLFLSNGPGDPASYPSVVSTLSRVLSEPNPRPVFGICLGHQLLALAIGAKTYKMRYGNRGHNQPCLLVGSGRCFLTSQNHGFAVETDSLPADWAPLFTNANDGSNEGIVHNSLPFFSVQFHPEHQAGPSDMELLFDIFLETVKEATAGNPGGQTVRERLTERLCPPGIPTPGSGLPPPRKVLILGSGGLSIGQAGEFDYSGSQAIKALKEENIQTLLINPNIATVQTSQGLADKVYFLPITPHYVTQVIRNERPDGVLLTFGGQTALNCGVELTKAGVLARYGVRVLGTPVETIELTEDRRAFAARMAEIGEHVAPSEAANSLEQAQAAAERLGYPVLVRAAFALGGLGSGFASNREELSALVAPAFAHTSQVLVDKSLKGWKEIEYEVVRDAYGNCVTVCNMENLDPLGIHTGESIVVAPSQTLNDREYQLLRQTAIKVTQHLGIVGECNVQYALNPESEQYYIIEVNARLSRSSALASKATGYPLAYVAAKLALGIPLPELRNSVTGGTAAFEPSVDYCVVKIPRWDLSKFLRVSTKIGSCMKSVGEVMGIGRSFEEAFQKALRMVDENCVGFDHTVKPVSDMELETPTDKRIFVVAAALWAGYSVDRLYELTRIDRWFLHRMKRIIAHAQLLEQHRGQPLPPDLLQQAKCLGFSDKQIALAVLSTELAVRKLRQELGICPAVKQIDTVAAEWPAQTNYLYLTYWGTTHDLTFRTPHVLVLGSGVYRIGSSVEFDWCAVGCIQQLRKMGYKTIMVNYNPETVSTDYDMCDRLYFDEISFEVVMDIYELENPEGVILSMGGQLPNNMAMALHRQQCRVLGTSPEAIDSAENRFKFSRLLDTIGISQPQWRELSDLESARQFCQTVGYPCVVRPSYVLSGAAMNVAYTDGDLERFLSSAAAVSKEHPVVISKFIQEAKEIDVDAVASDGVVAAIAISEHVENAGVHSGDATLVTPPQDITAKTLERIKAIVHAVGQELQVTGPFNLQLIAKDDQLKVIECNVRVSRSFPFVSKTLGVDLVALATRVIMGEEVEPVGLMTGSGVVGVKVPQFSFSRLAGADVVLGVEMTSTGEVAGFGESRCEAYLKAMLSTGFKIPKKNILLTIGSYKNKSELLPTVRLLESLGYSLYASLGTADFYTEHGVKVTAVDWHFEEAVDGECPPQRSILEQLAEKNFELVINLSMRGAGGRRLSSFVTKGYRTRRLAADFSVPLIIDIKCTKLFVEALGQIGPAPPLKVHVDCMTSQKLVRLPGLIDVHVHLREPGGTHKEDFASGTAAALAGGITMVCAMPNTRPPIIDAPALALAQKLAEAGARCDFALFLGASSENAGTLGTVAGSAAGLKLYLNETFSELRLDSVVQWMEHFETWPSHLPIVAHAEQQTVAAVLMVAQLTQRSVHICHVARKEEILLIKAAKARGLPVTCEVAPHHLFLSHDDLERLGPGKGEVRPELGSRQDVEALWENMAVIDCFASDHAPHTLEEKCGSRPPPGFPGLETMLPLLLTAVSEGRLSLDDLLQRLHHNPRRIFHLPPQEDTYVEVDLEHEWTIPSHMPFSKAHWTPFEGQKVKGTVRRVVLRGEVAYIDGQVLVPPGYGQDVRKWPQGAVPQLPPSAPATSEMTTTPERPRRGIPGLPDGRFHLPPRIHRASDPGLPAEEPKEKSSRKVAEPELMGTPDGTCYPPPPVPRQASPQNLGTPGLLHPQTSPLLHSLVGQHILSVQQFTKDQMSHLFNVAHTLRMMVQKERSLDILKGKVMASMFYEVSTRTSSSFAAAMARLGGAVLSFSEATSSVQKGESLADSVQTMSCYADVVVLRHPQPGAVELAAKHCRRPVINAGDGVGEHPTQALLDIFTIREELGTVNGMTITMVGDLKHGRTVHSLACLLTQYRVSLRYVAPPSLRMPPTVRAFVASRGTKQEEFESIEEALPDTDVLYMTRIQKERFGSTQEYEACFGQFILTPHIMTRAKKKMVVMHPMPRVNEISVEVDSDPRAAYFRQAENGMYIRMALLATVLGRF
Chain of UniProt O60331 (O60331 whole entry): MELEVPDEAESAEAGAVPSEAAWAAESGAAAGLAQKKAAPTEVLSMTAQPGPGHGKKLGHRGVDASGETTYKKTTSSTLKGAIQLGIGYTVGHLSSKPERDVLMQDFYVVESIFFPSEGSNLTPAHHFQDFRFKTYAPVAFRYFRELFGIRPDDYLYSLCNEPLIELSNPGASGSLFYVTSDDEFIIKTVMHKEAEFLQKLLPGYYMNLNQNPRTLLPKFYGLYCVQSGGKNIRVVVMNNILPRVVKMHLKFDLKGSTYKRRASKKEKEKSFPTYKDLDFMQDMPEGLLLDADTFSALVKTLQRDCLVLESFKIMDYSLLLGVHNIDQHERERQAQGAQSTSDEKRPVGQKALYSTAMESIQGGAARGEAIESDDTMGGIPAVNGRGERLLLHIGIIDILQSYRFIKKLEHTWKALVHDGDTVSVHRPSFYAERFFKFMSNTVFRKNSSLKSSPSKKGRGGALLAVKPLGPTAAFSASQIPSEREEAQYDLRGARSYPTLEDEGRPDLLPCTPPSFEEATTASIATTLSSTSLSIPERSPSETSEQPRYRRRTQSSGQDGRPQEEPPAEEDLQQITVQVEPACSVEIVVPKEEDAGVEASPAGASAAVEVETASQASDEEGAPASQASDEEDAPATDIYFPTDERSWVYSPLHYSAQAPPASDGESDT
Chain of UniProt Q9BUB5 (Q9BUB5 whole entry, looked up): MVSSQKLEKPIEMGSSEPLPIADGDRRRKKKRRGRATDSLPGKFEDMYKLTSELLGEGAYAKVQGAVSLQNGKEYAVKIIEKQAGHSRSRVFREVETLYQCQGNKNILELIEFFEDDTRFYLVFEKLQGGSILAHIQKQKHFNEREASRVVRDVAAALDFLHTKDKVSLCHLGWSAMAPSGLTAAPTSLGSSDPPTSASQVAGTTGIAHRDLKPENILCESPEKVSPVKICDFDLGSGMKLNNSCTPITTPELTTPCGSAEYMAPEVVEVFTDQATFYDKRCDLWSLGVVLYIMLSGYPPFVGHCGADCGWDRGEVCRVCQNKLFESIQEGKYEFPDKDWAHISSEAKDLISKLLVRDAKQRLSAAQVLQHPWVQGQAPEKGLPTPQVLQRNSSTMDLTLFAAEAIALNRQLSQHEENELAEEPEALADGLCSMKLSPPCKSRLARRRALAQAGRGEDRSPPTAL
Chain of UniProt Q99497 (Q99497 whole entry): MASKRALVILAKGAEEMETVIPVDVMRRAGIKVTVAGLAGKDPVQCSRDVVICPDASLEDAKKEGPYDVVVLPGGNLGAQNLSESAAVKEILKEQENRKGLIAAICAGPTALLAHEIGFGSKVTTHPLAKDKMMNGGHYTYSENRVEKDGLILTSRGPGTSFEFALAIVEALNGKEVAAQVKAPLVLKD

Target | log2 fold change
IARS (peptide sequence: AVPSWFVR, peptide start residue: 411) (UniProt P41252) | 0.326
UniProt Q9BUB5 (peptide sequence: GLPTPQVLQR, peptide start residue: 382) | 0.803
SRRM1 (peptide sequence: KETESEAEDNLDDLEK, peptide start residue: 870) (UniProt Q8IYB3) | 1.54
AK2 (peptide sequence: NLETPLCK, peptide start residue: 86) (UniProt P54819) | 0.399
RPL18A (peptide sequence: ARAHSIQIMKVEEIAASK, peptide start residue: 119) (UniProt Q02543) | 0.524
MAST4 (peptide sequence: LTDFGLSK, peptide start residue: 209) (UniProt O15021) | -0.745
RIPK1 (peptide sequence: IADLGLASFK, peptide start residue: 154) (UniProt Q13546) | -0.814
SGK3 (peptide sequence: FYAAEIASALGYLHSIK, peptide start residue: 265) (UniProt Q96BR1) | -1.54
NEK9 (peptide sequence: TLNIFLTK, peptide start residue: 179) (UniProt Q8TD19) | -0.436
PRKACB (peptide sequence: QIEHTLNEK, peptide start residue: 85) (UniProt P22694) | 1.81
PIP5K1C (peptide sequence: DCLVLESFK, peptide start residue: 305) (UniProt O60331) | -0.54
UniProt Q9P289 (peptide sequence: NNPPTLVGDFTK, peptide start residue: 234) | -1.31
CCNB2 (peptide sequence: VAAAASCLSQK, peptide start residue: 308) (UniProt O95067) | -1.57
UniProt P49674 (peptide sequence: FDDKPDYSYLR, peptide start residue: 260) | -0.398
PRDX6 (peptide sequence: NFDEILR, peptide start residue: 156) (UniProt P30041) | 0.443
UniProt O14920 (peptide sequence: AAMMNLLR, peptide start residue: 453) | 0.5
SRRM2 (peptide sequence: SLSYSPVER, peptide start residue: 2690) (UniProt Q9UQ35) | 0.244
DHX16 (peptide sequence: QQTEKPESEDEWER, peptide start residue: 153) (UniProt O60231) | 2.31
UniProt P62995 (peptide sequence: SPSPYYSR, peptide start residue: 264) | 1.31
PUS1 (peptide sequence: GYAPESVLER, peptide start residue: 307) (UniProt Q9Y606) | -0.403
CHD4 (peptide sequence: SDSEGSDYTPGK, peptide start residue: 103) (UniProt Q14839) | 1.11
RAF1 (peptide sequence: IGDFGLATVK, peptide start residue: 445) (UniProt P04049) | 0.416
HERC2 (peptide sequence: TLHSLTQWNGLINK, peptide start residue: 2152) (UniProt O95714) | -0.746
UniProt P27448 (peptide sequence: NSIASCADEQPHIGNYR, peptide start residue: 41) | -2.82
CAD (peptide sequence: FLSSAAAVSKEHPVVISK, peptide start residue: 1110) (UniProt P27708) | -0.418
UniProt O75582 (peptide sequence: VGIENFELLK, peptide start residue: 44) | -0.481
UniProt P19525 (peptide sequence: IGDFGLVTSLK, peptide start residue: 430) | -1.42
PARK7 (peptide sequence: VTVAGLAGKDPVQCSR, peptide start residue: 33) (UniProt Q99497) | 0.199
HBG1 (peptide sequence: VLTSLGDAIK, peptide start residue: 68) (UniProt P69891) | 0.204
